# Bioassay records deposited in PubChem BioAssay by Broad Institute.
# C diff HTS: blocks growth of Clostridium difficile; growth activity, negative = inhibition, % at 16 µg/mL (by protocol); Clostridium difficile clinical isolate growth, OD600, 24 h; hits give low values; 86,000 compounds, 0.25% hits;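 active = mean growth activity at or below -80% and every replicate also at or below -80%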;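 note: 0% = DMSO wells and -100% = levofloxacin 16 µg/mL wells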
# Pf Dd2 growth: blocks growth of Plasmodium falciparum Dd2 parasites; activity change, % at 10 µM; P. falciparum Dd2 growth, SYBR Green, 72 h; hits give low values; 94,000 compounds, 2.3% hits; in the data active = activity change below about -80%
# Numbers without * were called inactive; ? = inconclusive; . = not tested or not shown. Hits are enriched below; roughly 2.3% of the tested compounds scored in any of these assays.
SMILES,C diff HTS,Pf Dd2 growth
CCC(=O)N1CCC2(CC1)CN(Cc1cc(F)ccc1F)[C@@H](CO)c1[nH]c3cc(OC)ccc3c12,4,-90*
O=C(Cc1ccccc1)N1CC(=O)N2[C@H](CO)[C@H](c3ccc(C#CCc4ccccc4)cc3)[C@H]2C1,-15,-89*
C[C@H](CO)N1C[C@H](C)[C@H](CN(C)S(=O)(=O)c2ccc(F)cc2)Oc2cc(C#Cc3ccncc3)ccc2S1(=O)=O,9,-84*
C[C@H](CO)N1C[C@H](C)[C@H](CN(C)S(=O)(=O)c2cccs2)Oc2ccc(NC(=O)Cc3cn(C)c4ccccc34)cc2C1=O,.,-86*
C[C@@H]1CN([C@H](C)CO)C(=O)c2cc(Br)cnc2O[C@H]1CN(C)C(=O)C1CC1,-2,37
CC(=O)N(C)C[C@@H]1Oc2cc(-c3ccccc3F)ccc2S(=O)(=O)N([C@H](C)CO)C[C@@H]1C,-2,4
Cc1ccc(S(=O)(=O)Nc2ccc3c(c2)C(=O)N([C@H](C)CO)C[C@H](C)[C@H](CN(C)S(=O)(=O)c2ccc(Cl)cc2)OCCCC[C@H](C)O3)cc1,5,-64
C[C@H](CO)N1C[C@H](C)[C@H](CN(C)S(=O)(=O)c2ccccc2)Oc2ccc(NC(=O)Cn3cnnn3)cc2CC1=O,1,0
C[C@@H]1CN([C@@H](C)CO)C(=O)c2cc(NC(=O)Cc3cn(C)c4ccccc34)ccc2O[C@H]1CN(C)C(=O)Nc1cccc2ccccc12,.,-56
C[C@H]1CCCCO[C@H](CN(C)C(=O)Nc2ccc(C(F)(F)F)cc2)[C@@H](C)CN([C@@H](C)CO)C(=O)c2cc(NC(=O)Nc3ccc(C(F)(F)F)cc3)ccc2O1,2,-78
COc1ccc(NC(=O)Nc2ccc3c(c2)C(=O)N([C@@H](C)CO)C[C@H](C)[C@@H](CN(C)S(=O)(=O)c2ccc(C)cc2)OCCCC[C@@H](C)O3)cc1,.,-83*
CC(C)NC(=O)Nc1ccc2c(c1)C(=O)N([C@@H](C)CO)C[C@@H](C)[C@@H](CN(C)C(=O)Nc1ccc3c(c1)OCO3)OCCCC[C@@H](C)O2,4,-21
C[C@@H]1CCCCO[C@H](CN(C)C(=O)Nc2ccc(C(F)(F)F)cc2)[C@@H](C)CN([C@@H](C)CO)C(=O)c2cc(NC(=O)C3CCCCC3)ccc2O1,-8,-85*
C[C@@H]1CN([C@@H](C)CO)C(=O)c2c(c3ccccc3n2C)-c2ccccc2CO[C@H]1CN(C)Cc1ccc(C(F)(F)F)cc1,50,-31
CCC(=O)N[C@@H]1CC[C@H](CCNC(=O)Nc2ccc(C(F)(F)F)cc2)O[C@H]1CO,.,-53
CN(C)CC(=O)N[C@H]1CC[C@H](CCNC(=O)Nc2ccc(C(F)(F)F)cc2)O[C@H]1CO,-94*,21
Cc1noc(C)c1S(=O)(=O)N(C)C[C@H]1OCCCC[C@H](C)Oc2ccc(NC(=O)Nc3ccccc3)cc2C(=O)N([C@@H](C)CO)C[C@@H]1C,5,?
C[C@@H]1CCCCO[C@@H](CN(C)CC2CCCCC2)[C@@H](C)CN([C@@H](C)CO)C(=O)c2cc(NC(=O)Cc3ccccc3)ccc2O1,22,-49
O=C(C[C@@H]1CC[C@H]2[C@@H](COC[C@H](O)CN2C(=O)Nc2ccc(F)cc2)O1)NCC1CC1,29,-3
O=C(Nc1ccccc1F)N1CCCCN2[C@@H](CO)[C@@H](c3ccc(C#Cc4ccccc4)cc3)[C@@H]2C1,33,-89*
COc1ccccc1-c1cn(CC[C@H]2CC[C@H](NC(=O)c3cnccn3)[C@@H](CO)O2)nn1,-3,8
C[C@@H]1CCCCO[C@H](CN(C)S(=O)(=O)c2ccc(Cl)cc2)[C@@H](C)CN([C@H](C)CO)C(=O)c2cc(NC(=O)c3ccccc3)ccc2O1,4,-78
Cc1ccc(-c2ccc([C@@H]3[C@@H]4CN(Cc5ccccc5F)C[C@H]3N4)cc2)cc1,-101*,-87*
CC(C)NC(=O)Nc1cccc2c1O[C@H](CN(C)S(=O)(=O)c1cccs1)[C@H](C)CN([C@H](C)CO)C2=O,.,26
Cc1noc(C)c1NC(=O)N(C)C[C@@H]1Oc2c(NS(C)(=O)=O)cccc2C(=O)N([C@@H](C)CO)C[C@@H]1C,-1,2
SMILES,C diff HTS,Pf Dd2 growth
C[C@H](CO)N1C[C@H](C)[C@@H](CN(C)C)Oc2c(NC(=O)Nc3ccc4c(c3)OCO4)cccc2C1=O,-4,5
CC(C)NC(=O)Nc1ccc2c(c1)CC(=O)N([C@H](C)CO)C[C@H](C)[C@@H](CN(C)S(C)(=O)=O)O2,-3,-1
O=C(C1CCC1)N1CC[C@H]2[C@H](CO)Nc3ccc(C4=CCCCC4)cc3[C@H]21,-4,-36
C[C@@H]1CCCCO[C@@H](CN(C)C(=O)Nc2ccc(C(F)(F)F)cc2)[C@H](C)CN([C@@H](C)CO)C(=O)c2cc(NC(=O)Nc3ccc(C(F)(F)F)cc3)ccc2O1,18,8
Cc1noc(C)c1S(=O)(=O)N(C)C[C@H]1OCCCC[C@@H](C)Oc2ccc(NC(=O)Nc3ccc(F)cc3)cc2C(=O)N([C@@H](C)CO)C[C@@H]1C,-10,-83*
COc1ccc(-c2ccc([C@@H]3[C@H]4CN(C(=O)NC(C)C)CC(=O)N4[C@H]3CO)cc2)cc1,-1,-87*
COc1ccc(NC(=O)Nc2cccc3c2O[C@H](CN(C)Cc2ccc(C(F)(F)F)cc2)[C@H](C)CN([C@@H](C)CO)C3=O)cc1,-101*,-19
CN1c2ccc(C#Cc3cccnc3)cc2[C@H]2[C@H](CCN2C(=O)C2CCCCC2)[C@H]1CO,3,-36
C[C@H]1CCCCO[C@H](CN(C)C(=O)Nc2ccc3c(c2)OCO3)[C@@H](C)CN([C@@H](C)CO)C(=O)c2cc(NC(=O)C3CCCCC3)ccc2O1,-4,-89*
COc1ccc2c3c(n(C)c2c1)[C@H](CO)N(C(=O)C1CCC1)CC31CN(C(=O)Nc2cccc(F)c2)C1,17,-51
COc1ccc2c3c([nH]c2c1)[C@@H](CO)N(Cc1ccc(Cl)cc1)CC31CCN(Cc2ccccc2)CC1,25,-80
CCCc1cn(CC[C@H]2CC[C@H](NS(=O)(=O)c3ccccc3Cl)[C@H](CO)O2)nn1,1,-1
COc1cccc(NC(=O)N(C)C[C@@H]2Oc3cc(C#Cc4ccccc4)ccc3S(=O)(=O)N([C@@H](C)CO)C[C@@H]2C)c1,-7,-91*
C[C@H]1CCCCO[C@H](CN(C)C(=O)Nc2ccc(F)cc2)[C@@H](C)CN([C@@H](C)CO)C(=O)c2cc(NC(=O)Cc3ccccc3)ccc2O1,-4,-75
C[C@H](CO)N1C[C@H](C)[C@H](CN(C)Cc2cccnc2)Oc2cc(/C=C/c3ccccc3)ccc2S1(=O)=O,13,-58
C[C@H](CO)N1C[C@H](C)[C@H](CN(C)Cc2ccc(Cl)c(Cl)c2)OCCCC[C@H](C)Oc2ccc(NC(=O)Nc3ccc(C(F)(F)F)cc3)cc2C1=O,20,-8
O=C1CN(Cc2ccc(F)cc2)C[C@@H]2[C@@H](c3ccc(Br)cc3)[C@H](CO)N12,4,-87*
C[C@H](CO)N1C[C@H](C)[C@H](CN(C)C(=O)CN2CCOCC2)Oc2ncc(C3=CCCCC3)cc2C1=O,-1,21
CCC(=O)N[C@H]1CC[C@H](CCNC(=O)Nc2ccc(C(F)(F)F)cc2)O[C@@H]1CO,.,-24
Cc1cc(C(=O)Nc2cccc3c2O[C@H](CN(C)Cc2ccc(C(=O)Nc4ccccc4N)cc2)[C@@H](C)CN([C@H](C)CO)C3=O)n(C)n1,3,-88*
Cc1ccccc1-c1ccc2c(c1)O[C@@H](CN(C)Cc1ccncc1)[C@H](C)CN([C@H](C)CO)S2(=O)=O,4,-88*
CC(=O)N(C)C[C@@H]1Oc2cc(-c3cccc(F)c3)ccc2S(=O)(=O)N([C@@H](C)CO)C[C@H]1C,-10,-12
